Laboratory results as given in ChEMBL document CHEMBL2218924, “A broad activity screen in support of a chemogenomic map for kinase signalling research and drug discovery” (Biochem J, 2013).

Target: T1, Serine/threonine-protein kinase Sgk3 (Homo sapiens) (UniProt Q96BR1)
T1 sequence (whole entry): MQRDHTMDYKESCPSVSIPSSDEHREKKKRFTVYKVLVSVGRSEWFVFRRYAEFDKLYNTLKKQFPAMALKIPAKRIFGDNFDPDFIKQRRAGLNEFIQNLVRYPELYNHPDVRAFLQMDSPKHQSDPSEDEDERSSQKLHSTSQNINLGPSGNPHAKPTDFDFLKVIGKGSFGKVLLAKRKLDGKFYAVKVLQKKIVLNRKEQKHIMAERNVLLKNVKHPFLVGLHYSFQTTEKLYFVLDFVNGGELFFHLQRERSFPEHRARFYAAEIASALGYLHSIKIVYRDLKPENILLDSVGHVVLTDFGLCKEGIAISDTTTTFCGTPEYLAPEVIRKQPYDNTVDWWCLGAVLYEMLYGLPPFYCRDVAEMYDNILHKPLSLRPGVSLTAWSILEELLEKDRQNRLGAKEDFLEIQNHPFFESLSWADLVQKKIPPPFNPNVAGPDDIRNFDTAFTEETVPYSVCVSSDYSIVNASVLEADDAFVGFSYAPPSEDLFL
Conditions: at 10 µM

Q: Which residual activity does the source give for `CCN(CC)CCNC(=O)c1c(C)[nH]c(/C=C2\C(=O)Nc3ccc(Cl)cc32)c1C` here?
A: The residual activity was 73%.

Q: `CC(C)N(CCC(=O)c1ccc2ccccc2c1)Cc1ccccc1` was tested. Which residual activity did it give?
A: Its residual activity is 85%.

Q: For `CCCCc1c(-c2ccc(O)cc2)[nH]c2nccnc12`, which residual activity is on record?
A: The residual activity was 75%.

Q: `N#Cc1c(NC(=O)c2cccc3ccccc23)sc2c1CCCC2` was tested. Which residual activity did it give?
A: The residual activity was 86%.

Q: With `COc1ccc(Cl)cc1NC(=O)Nc1cc(C)nc2ccccc12` as the compound, how does the residual activity read?
A: The residual activity was 78%.

Q: With `N#C/C(=C\c1ccc(O)c(O)c1)C(=O)NCc1ccccc1` as the compound, how does the residual activity read?
A: The residual activity was 73%.

Q: For `O=c1cc(N2CCOCC2)oc2c(-c3ccccc3)cccc12`, which residual activity is on record?
A: The residual activity was 74%.

Q: With `O=C1Nc2ccccc2/C1=C\c1c(Cl)[nH]c2ccccc12` as the compound, how does the residual activity read?
A: The residual activity was 79%.

Q: `O=C(c1cc2cc(O)ccc2[nH]1)c1cc2cc(O)ccc2[nH]1` was tested. Which residual activity did it give?
A: Its residual activity is 52%.

Q: With `CCN1/C(=C/C(C)=O)Sc2ccc(OC)cc21` as the compound, how does the residual activity read?
A: The residual activity was 65%.

Q: Which residual activity does the source give for `Nc1nccc(-c2c(-c3ccc(F)cc3)ncn2C2CCNCC2)n1` here?
A: Its residual activity is 75%.

Q: For `NCCNc1ncc(C(N)=O)c(Nc2cccc(C(F)(F)F)c2)n1`, which residual activity is on record?
A: The residual activity was 66%.

Q: How did the residual activity turn out when `CC(C)c1nn(-c2c(Cl)cccc2Cl)c2nc(Cc3ccc(OCCO)cc3)[nH]c(=O)c12` was run?
A: Its residual activity is 81%.

Q: `O=C1C(Cl)=C(N2C(=O)CCC2=O)C(=O)c2ccccc21` was tested. Which residual activity did it give?
A: The residual activity was 82%.
